Measured values taken from PubChem BioAssay AID1159580 (chemical genetic matrix, 2015).
Screen size: about 5,500 compounds; about 2,000 (36%) were called active. Roughly 18% stayed inconclusive and do not appear here. Cut-off read from the data, not from the text of the source: active = normalized growth mostly below about 0.91 (no sharp cut-off); inconclusive = no clear call, values can overlap the other calls; inactive = mostly above about 0.92. Some of the results follow.

Assay: chemical genetic growth profiling, strain panel (AID 1159580);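 note: tested at 20 µM; growth read once vehicle control cultures reached saturation at 30 °C; 1 = growth at the plate median or of vehicle wells; lower values mean less growth of the strain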
Details: growth OD
[1] = S. cerevisiae deletion strains, locus YAL040C, strain CLN3, stronger effect = lower value
[2] = S. cerevisiae deletion strains, locus YCL061C, strain MRC1 (second series), stronger effect = lower value
[3] = S. cerevisiae deletion strains, locus YDR150W, strain NUM1, stronger effect = lower value
[4] = S. cerevisiae deletion strains, locus YDR363W, strain ESC2, stronger effect = lower value
[5] = S. cerevisiae deletion strains, locus YER002W, strain NOP16, stronger effect = lower value
[6] = S. cerevisiae deletion strains, locus YMR263W, strain SAP30, stronger effect = lower value
[7] = S. cerevisiae deletion strains, locus YMR307W, strain GAS1, stronger effect = lower value
[8] = S. cerevisiae deletion strains, locus YNL175C, strain NOP13, stronger effect = lower value
[9] = S. cerevisiae deletion strains, locus YNL197C, strain WHI3, stronger effect = lower value
[10] = S. cerevisiae deletion strains, locus YNL224C, strain SQS1, stronger effect = lower value
[11] = S. cerevisiae deletion strains, locus YOR083W, strain WHI5 (second series), stronger effect = lower value
[12] = S. cerevisiae deletion strains, locus YPL055C, strain LGE1, stronger effect = lower value
[13] = S. cerevisiae deletion strains, locus YAL013W, strain DEP1, stronger effect = lower value
[14] = S. cerevisiae deletion strains, locus YJR075W, strain HOC1, stronger effect = lower value
[15] = S. cerevisiae deletion strains, locus YNL153C, strain GIM3, stronger effect = lower value
[16] = S. cerevisiae deletion strains, locus YNL322C, strain KRE1, stronger effect = lower value
[17] = S. cerevisiae deletion strains, locus YPL241C, strain CIN2, stronger effect = lower value

Measured: normalized growth

CNC(=O)c1cc2c(cn1)[nH]c1ccccc12
inactive: [1] 1.01 | [2] 1.01 | [3] 1 | [4] 1.01 | [5] 0.995 | S. cerevisiae deletion strains, locus YGR229C, strain SMI1, stronger effect = lower value 1.05 | [6] 1 | [7] 0.997 | S. cerevisiae deletion strains, locus YNL128W, strain TEP1, stronger effect = lower value 0.97 | [8] 0.986 | [9] 0.983 | [10] 0.989 | [11] 0.993 | [12] 1.02

C=CC1CN2CCC1CC2C(OC(C)=O)c1ccnc2ccc(OC)cc12 (configuration not stated)
inactive: [13] 1.01 | S. cerevisiae deletion strains, locus YBR229C, strain ROT2, stronger effect = lower value 0.993 | S. cerevisiae deletion strains, locus YDL101C, strain DUN1, stronger effect = lower value 1 | [3] 1.02 | S. cerevisiae deletion strains, locus YEL061C, strain CIN8, stronger effect = lower value 0.957 | S. cerevisiae deletion strains, locus YGR078C, strain PAC10, stronger effect = lower value 1 | S. cerevisiae deletion strains, locus YHR030C, strain SLT2, stronger effect = lower value 1.06 | S. cerevisiae deletion strains, locus YHR087W, strain rtc3, stronger effect = lower value 0.95 | S. cerevisiae deletion strains, locus YJL187C, strain SWE1, stronger effect = lower value 1.01 | S. cerevisiae deletion strains, locus YJR043C, strain POL32, stronger effect = lower value 1 | [14] 0.997 | S. cerevisiae deletion strains, locus YKL190W, strain CNB1, stronger effect = lower value 0.982 | S. cerevisiae deletion strains, locus YLR039C, strain RIC1, stronger effect = lower value 1.06 | S. cerevisiae deletion strains, locus YLR058C, strain SHM2 (second series), stronger effect = lower value 1 | S. cerevisiae deletion strains, locus YLR085C, strain ARP6, stronger effect = lower value 0.975 | S. cerevisiae deletion strains, locus YLR262C, strain YPT6, stronger effect = lower value 1.06 | S. cerevisiae deletion strains, locus YML094W, strain GIM5, stronger effect = lower value 0.997 | S. cerevisiae deletion strains, locus YMR219W, strain ESC1, stronger effect = lower value 1 | [6] 0.984 | [7] 0.916 | [15] 1.02 | S. cerevisiae deletion strains, locus YNL298W, strain CLA4 (second series), stronger effect = lower value 0.967 | [16] 1 | S. cerevisiae deletion strains, locus YNR030W, strain Alg12, stronger effect = lower value 0.998 | [12] 0.999 | [17] 1 | S. cerevisiae deletion strains, locus YPR135W, strain CTF4, stronger effect = lower value 1 | S. cerevisiae strains, strain wild type, stronger effect = lower value 0.974

CNCCC(Oc1ccccc1OC)c1ccccc1 (configuration not stated)
inactive: [13] 0.996 | [1] 1.01 | [2] 1 | [3] 1.01 | [4] 1 | [5] 1 | [14] 1.01 | [15] 1.03 | [8] 1 | [9] 1.01 | [10] 1.01 | [16] 1 | [11] 1.03 | [12] 1.02 | [17] 0.996
